High-throughput results deposited in PubChem BioAssay by National Center for Advancing Translational Sciences (NCATS).
EPAC1 ag – activates human EPAC1 exchange factor. O95398. EPAC1 agonist qHTS, biochemical assay; response scale: 100% = response to 6.5 mM cAMP. Potency, µM (highest dose often 154 µM), for the others: top-dose activation, usual class: activators. 360,000 compounds, 0.073% hits; note: nearly all actives have a fitted effect of over 60% in size
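Nucleotide exchange assay: 100 nM EPAC1 with 250 nM Rap1B loaded with BODIPY-GDP and 50 uM GDP, room temperature. Fluorescence (480/540 nm) read every 5 min for 30 min; signal change normalized to 6.5 mM cAMP as full agonist.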
EPAC2 ag – agonists of human EPAC2 (RAPGEF4); Potency, µM (series often up to 154 µM), inactives show top-dose activation, actives largely listed as activators; 360,000 compounds, 0.079% hits; EPAC2 activation, biochemical qHTS; response scale: 100% = 6.5 mM cAMP response; note: nearly all actives have a fitted effect of over 50% in size
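Guanine nucleotide exchange by EPAC2 is measured as reduced fluorescence of BODIPY-GDP once it is released from 250 nM Rap1B. Plates are read kinetically for 30 min at room temperature; results are scaled to 6.5 mM cAMP.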
ERG-DNA inh – blocks human ERG Ets domain binding to DNA; P11308; fluorescence polarization, His-ERG Ets domain / labelled DNA; Potency, µM (titrated, usually from 76.9 µM), inactives show at the top dose FP activity, negative = inhibition, usual class: inhibitors; 370,000 compounds, 0.028% hits; active = well fitted inhibition curve with a large enough effect in the polarisation, with a control signal flat; inconclusive = small, poorly fitted or top-dose-only effect, or effect the other way, or a change in a side signal; inactive = no such curve, though single readings can be large or run the other way; the % refers to the polarisation;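 note: polarization taken with two DNA probes labelled with fluorescein and Texas red; % of control where 0% means no effect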
Target sequence (P11308 whole entry, looked up, the tested form may be a part): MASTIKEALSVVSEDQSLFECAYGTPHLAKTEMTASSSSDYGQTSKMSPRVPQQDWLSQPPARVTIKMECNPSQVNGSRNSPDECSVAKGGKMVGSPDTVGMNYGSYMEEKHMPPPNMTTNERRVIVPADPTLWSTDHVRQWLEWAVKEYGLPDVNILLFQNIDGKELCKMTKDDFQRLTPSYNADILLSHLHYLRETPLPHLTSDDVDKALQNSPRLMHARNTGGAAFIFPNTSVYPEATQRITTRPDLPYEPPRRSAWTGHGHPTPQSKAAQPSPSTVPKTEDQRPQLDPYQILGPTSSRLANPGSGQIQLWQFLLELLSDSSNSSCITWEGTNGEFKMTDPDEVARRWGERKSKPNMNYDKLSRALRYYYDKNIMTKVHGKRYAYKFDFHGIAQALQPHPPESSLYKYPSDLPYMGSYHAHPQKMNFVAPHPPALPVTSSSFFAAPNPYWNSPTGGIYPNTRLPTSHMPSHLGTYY
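His-tagged ERG Ets domain (1 uM in the protein solution; 300mM KCl, 50mM Tris-HCl, 1mM EDTA, 1mM DTT, pH 7.5) received compound, then a probe mix of 5 nM fluorescein-DNA and 100nM Texas-615-DNA. Fluorescence polarization was read for both dyes.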
EPAC2 antagonist – antagonists of human EPAC2; Q8WZA2; EPAC2 GEF exchange of Rap1B-BODIPY-GDP, fluorescence; Potency, µM (top dose mostly 114 µM), inactives show at the highest dose activity, negative = inhibition, most hits filed as inhibitors; 360,000 compounds, 0.18% hits; AID 720708; note: % is set by controls: 0 for no effect and ±100 for the full control effect; nearly all actives have a fitted effect of over 45% in size
RGS4 inhibitor – human RGS4 inhibition; P49798; AID 504845; Potency, µM (highest dose often 114 µM), for inactives: at the highest dose activity change, negative = inhibition, most hits filed as inhibitors; 390,000 compounds, 0.039% hits; Transcreener GDP fluorescence polarization, RGS4-accelerated GTP hydrolysis; note: % is set by controls: 0 for no effect and ±100 for the full control effect; nearly all actives have a fitted effect of over 75% in size
Target sequence (P49798 whole entry, looked up): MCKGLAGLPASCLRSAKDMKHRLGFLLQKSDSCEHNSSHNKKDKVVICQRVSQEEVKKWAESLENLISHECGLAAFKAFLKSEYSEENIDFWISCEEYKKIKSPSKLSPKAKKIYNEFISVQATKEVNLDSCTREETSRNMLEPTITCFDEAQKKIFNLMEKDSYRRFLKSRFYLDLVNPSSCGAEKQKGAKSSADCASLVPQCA
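MLSMR compounds (23 nl, pin-transferred) preincubated 10 min at room temperature with a 500nM (2x) first reagent, then RGS4 at 900nM (2x) plus Transcreener GDP mix added; fluorescence polarization (620/688 nm) read before and after 90 min at 30 °C.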
EPAC1 antag – antagonists of human EPAC1. EPAC1 GEF assay, Rap1b-BODIPY-GDP exchange fluorescence. 360,000 compounds, 0.14% hits. Potency, µM (titrated, usually from 115 µM), for inactives: top-dose activity change, negative = inhibition, most hits filed as inhibitors;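 note: plate controls were vehicle for no effect and positive control for full effect; nearly all actives have a fitted effect of over 50% in size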
Starred values were filed as active, the others as inactive; i = inactive; ? = inconclusive; / = no result shown; ! = a repeat was not active; [ ] = another dose, or the depositor's remark. Shown are actives, neighbours in structure and some others; about 0.4% of the full set was active somewhere. Unless noted, calls come from the whole dose curve; as a rule, active = well fitted curve in the direction sought with a large enough effect; inconclusive = small, poorly fitted or top-dose-only effect, or another doubt; inactive = no such curve, though single readings can be large; an effect the other way counts as inactive or inconclusive. Potency is the fitted concentration of half-maximal effect.

SMILES	EPAC1 ag	EPAC2 ag	ERG-DNA inh	EPAC2 antagonist	RGS4 inhibitor	EPAC1 antag
Cc1ccc(Nc2c(-c3ccccn3)nc3cccc(C)n23)cc1	-9.5%	-1.1%	1.6%	31.6µM*	-31.4%[11.4 µM]	-0.8%
CCOC(=O)c1c(NC(=O)/C=C\C(=O)O)sc(C)c1-c1ccccc1	3.6%	0.5%	23.9%	-18.1%	?	-8.8%
CC(=O)c1c(C)[nH]c(C(=O)Nc2ccc(Cl)cc2)c1C	-1.9%	-5.7%	8.2%	-19.3%	-13.9%	-7.3%
CCN(CC1COc2ccccc2O1)C(=O)CN1C(=O)NC(C)(c2ccc(C)cc2)C1=O (stereo not given)	56.2µM*	3.0%	-0.6%	8.6%	-28.0%	-16.2%
COc1cccc(CC(=O)Nc2nc(-c3cccnc3)cs2)c1	2.3%	9.3%	5.2%	-1.8%	1.2%	16.1%
COc1ccc(NC(=O)Nc2nnc(N(CC(C)C)CC(C)C)s2)c(OC)c1	/	/	-5.2%	/	-13.3%	/
O=C1NC(=O)C2(N1)c1ccccc1-c1ccccc12	-1.8%	1.1%	-0.8%	8.2%	18.7%	-13.1%
COc1ccc(S(=O)(=O)N2CCCCC2)cc1NC(=O)c1c(F)cccc1Cl	1.6%	1.6%	5.9%	-14.2%	-4.8%	56.2µM*
Cc1ccc(CCNC(=O)CCCn2c(=O)c3ccccc3n(Cc3ccccc3C#N)c2=O)cc1	/	/	1.6%	/	2.5%	/
O=C(COc1ccccc1[N+](=O)[O-])Nc1cccc(C(=O)Nc2ccccc2C(=O)O)c1	-5.2%	1.6%	4.5%	-8.5%	-32.3%	70.8µM*
CCCN1CCC(=O)N(C(CSc2ccc(OC)cc2)CC(C)C)CC1 (stereo not given)	/	/	/	/	0.6%	/
CC1=C(C(=O)OCc2ccc3c(c2)OCO3)C(c2ccccc2)NC(=O)N1 (stereo not given)	7.1%	100µM*	/	-7.0%	-0.7%	2.2%
N#Cc1c(-c2ccccc2)oc(=O)c2ccccc12	7.5%	-3.9%	-2.6%	-2.0%	-14.8%	-11.3%
CCN(CCn1cccn1)Cc1c(C(=O)N2CCCCCCC2)nc2ccc(Cl)cn12	11.6%	3.5%	1.3%	-7.0%	-10.1%	22.4µM*
COc1ccc(-n2cnc3scc(-c4ccc(OC)c(OC)c4)c3c2=O)cc1	1.8%	10.4%	-5.9%	?	29.7%	-23.5%
CCN1C(=O)c2ccccc2S(=O)(=O)c2ccc(C(=O)NCc3ccccc3OC)cc21	/	/	1.8%	/	-24.7%	/
C#CCOCCOCCOCCNc1nc(N2CCN(C(=O)CCCCCCCCCCNC(=O)Cn3cc(CCCCCN)nn3)CC2)nc(N2CCN(C(=O)CCCCCCCCCCNC(=O)Cn3cc(C[C@@H](C)O)nn3)CC2)n1	22.8%	?	7.4%	?	?	35.5µM*
NC(=O)NCCC[C@H](N)C(=O)O	/	/	/	/	i	/
C/C(=N\NC(=O)CC#N)c1cc2ccc(O)cc2oc1=O	10.8%	112µM*	-1.3%	241.0%	-34.9%	13.2%
CCc1cc(=O)oc2cc(C)cc(OCC(=O)N[C@@H](CSCc3ccccc3)C(=O)O)c12	-19.8%	7.3%	1.2%	56.2µM*	9.9%	-16.5%
CC(=O)N1c2ccccc2CC1C(=O)N1CCN(c2cccc(Cl)c2)CC1 (stereo not given)	/	/	5.0%	/	0.5%	/
CC(C)n1cc(/C=C/c2cc[n+](C)cc2)c2ccccc21	100µM*	?	17.2%	71.8%	-53.0%	71.8%
O=C1C=C(c2c(O)ccc3ccccc23)c2ccccc2C1=O	15.2%	28.5%	/	?	?	35.5µM*
COc1ccc(C(C)=O)cc1COc1ccc(F)cc1	14.6%	13.6%	4.9%	56.2µM*	24.1%[56.9 µM]	-29.9%
Cc1nn2c(=O)cc(COC(=O)C(c3ccccc3)c3ccccc3)nc2s1	/	/	0.9%	/	3.3%	/
SMILES	EPAC1 ag	EPAC2 ag	ERG-DNA inh	EPAC2 antagonist	RGS4 inhibitor	EPAC1 antag
CCOC(=O)C1CCCN(S(=O)(=O)c2cc(-c3onc(C)c3C)ccc2OC)C1 (stereo not given)	/	/	-2.6%	/	-14.4%	/
CC(C)(C)c1ccc(OCc2cc(=O)n3c4c(sc3n2)CCCC4)cc1	/	/	-7.5%	/	8.4%	/
COc1ccc(OC)c(CNS(=O)(=O)c2ccc(-c3cc(C(F)(F)F)on3)s2)c1	/	/	-0.9%	/	-30.6%	/
O=c1c2ccccc2sn1-c1ccc(Cl)cc1Cl	-0.8%	1.8%	/	11.2µM*	/	0.4%
Cc1c2ccccc2nc2c(F)c(NCCO)c(F)c(F)c12	7.5%	-6.4%	-10.5%	-4.2%	-6.0%	28.2µM*
CCCC(=O)OC1CC(C)N(C(=O)c2ccccc2)c2ccc(C)cc21 (stereo not given)	8.1%	12.3%	-2.1%	25.1µM*	2.1%	2.2%
Cc1cccc(C)c1-n1cccc1/C=C1\SC(=S)N(c2cccc(C(=O)O)c2)C1=O	0.9%	-4.2%	8.5%	?	-36.4%	50.1µM*
COc1ccc(S(=O)(=O)Nc2cc(SCC(=O)O)c(O)c3ccccc23)cc1	18.7%	5.2%	-1.0%	3.2%	?	79.4µM*
Cc1ccccc1OCC(=O)Nc1cc(-c2cccc(Br)c2)nn1-c1ccccc1	/	/	-10.0%	/	-10.9%	/
O=C(CCC1N=C2c3ccccc3N=C(SCc3ccccc3F)N2C1=O)NCc1ccc(F)cc1 (stereo not given)	/	/	-1.4%	/	5.5%	/
COc1cc(-c2nn3c(-c4cc(-c5ccccc5)n[nH]4)nnc3s2)cc(OC)c1OC	/	/	/	/	-6.6%	/
O=C1c2cccc3c(N4CCCCC4)ccc(c23)C(=O)N1c1ccc(O)cc1	11.0%	89.1µM*	43.7%	100.6%	-36.6%	14.1%
O=[N+]([O-])c1ccc(C=NN2CCOCC2)s1	-1.6%	-5.5%	/	-19.0%	/	-4.6%
CC1=NN(c2ccccc2)C(=O)/C1=C/c1c(O)n(-c2ccc(F)c(Cl)c2)[nH]c1=O	-18.2%	-17.6%	8.9%	89.1µM*	-2.3%	50.1µM*
Cc1nc2ccccc2c(=O)n1/N=C/c1ccccc1O	9.8%	-2.5%	4.8%	-0.5%	8.1%	79.4µM*
CCN1CC=C2C(C#N)=C(N)C(C#N)(C#N)C(CCc3ccccc3)C2C1 (stereo not given)	100µM*	50.1µM*	-4.9%	44.7µM*	-52.0%	?
CN(C)C(CNC(=O)/C=C/c1cccc(Cl)c1)c1ccccc1 (stereo not given)	3.3%	8.3%	39.8µM*	4.1%	-38.5%	-3.5%
CCc1ccc(-n2c(N3CCN(c4ccc(F)cc4)CC3)nc3ccccc3c2=O)cc1	/	/	-6.5%	/	8.6%	/
